Assay outcomes deposited in PubChem by several laboratories.
In the library only some 4.1% were active in any assay of this set; here they are far more common.
PTK2B oligo ant = antagonists of human Pyk2 oligomerization. Q14289. Q293 cells, Pyk2 FERM NanoBiT luminescence; stronger effect = lower value. z-score (the deposit names both 25 µM and 10 µM). hit rate 0.83% among 99,000. AID 1347419;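 active = Z-score of -3 or lower, scaled per plate to the spread of control and sample wells; inactive = z-score above -3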;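 note: negative z-score means lost luminescence so less FERM oligomerization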
MRP reversal = reverses drug resistance mediated by MRP | H69AR cells + 2 uM doxorubicin, CellTiter-Glo, 72 h | hit rate 0.04% among 85,000 | differential viability (reversal), % at 10 µM;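 active = viability drop by adding the cancer drug above about 55%, with treated viability meeting a 40% cutoff, limit read from the data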;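 note: viability without doxorubicin minus viability with 2 µM doxorubicin for each compound; larger differential means the compound sensitizes cells more to doxorubicin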
Cav32 inh = inhibitors of human Cav3.2 T-type calcium channel | AID 449739 | hit rate 4% among 100,000 | Cav3.2-expressing cells, Fluo-4 calcium fluorescence FDSS; stronger effect = lower value | B-score at 10 µM | O95180;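 active = single-dose well whose peak fluorescence ratio is a statistical outlier from its plate by either plate-standardised score or position-corrected B-score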
MRP-1 activ = activators of MRP-1. hit rate 0.61% among 140,000. H69AR cells + doxorubicin, viability rescue, CellTiter-Glo. viability increase, % at 10 µM;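 active = viability gain under doxorubicin at or above a set limit, the compound median plus 3 SD, cut at about 4.7% in these data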;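 note: MRP-1 overexpressing cells given doxorubicin 25 µM after compound pretreatment; 18-22 h compound pretreatment then 72 h with doxorubicin before readout; 0% = doxorubicin-only wells and 100% = vehicle-treated cells without doxorubicin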
Mac1 fbg inh = CD11b/CD18-fibrinogen binding inhibition; P05107+P11215; K562 CD11b/CD18 adhesion to fibrinogen, ATPlite luminescence; Mn2+ added to activate the integrin; inhibition, % at 10 µM; hit rate 0.54% among 93,000; AID 1497;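 active = primary inhibition of 50% or more at 10 µM, then 40% or more on retest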
CD11b adhes enh = increases human CD11b/CD18 adhesion to fibrinogen; P05107+P11215; K562 CD11b/CD18 adhesion to fibrinogen, ATPlite luminescence; activation, % at 10 µM; hit rate 0.07% among 93,000;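 active = 10 µM primary screen giving 50% or more activity, confirmed by 40% or more on retest at that dose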
* hit, by the source's call; · = no result given.

SMILES	PTK2B oligo ant	MRP reversal	Cav32 inh	MRP-1 activ	Mac1 fbg inh	CD11b adhes enh
O=C(Nc1cc(S(=O)(=O)N2CCCC2)ccc1OCC(F)(F)F)c1ccc(F)cc1	·	·	·	-1	·	·
CC(=O)N1CCN=C1SCc1c(F)cccc1Cl	·	14	0.09	-2	-18	9
CCCC1S/C(=N/N=C/c2ccc(OC)cc2)N(Cc2ccc(OC)cc2)C1=O (stereo unspecified)	-0.3	4	-3.7*	3	·	·
Cc1nn(-c2ccc(C(=O)Nc3nnc(C4CC4)s3)cc2)c(C)c1Cl	-0.32	-1	0.17	2	0	3
C=CCn1c(SCc2c(C)noc2C)nnc1C1COc2ccccc2O1 (stereo unspecified)	0.56	-11	-4.9*	-2	0	-2
O=C1/C(=C\c2ccco2)CCC/C1=C\c1ccco1	·	·	·	-3	·	·
Brc1ccc2[nH]c3c(N4CCc5ccccc5C4)ncnc3c2c1	·	-1	0.59	-3	75*	0
N#C/C(=C/c1ccc(Sc2nc3ccccc3[nH]2)o1)c1cccc(F)c1	-3.2*	6	-4.5*	-4	-20	4
Cc1ccc(NC(=O)c2cc(S(=O)(=O)Nc3ccc(C)cc3)cs2)cc1	0.52	·	-0.32	·	·	·
COC(=O)c1cc(CSc2nc3ccc(C)cc3[nH]2)oc1C	2.1	7	-2.2	·	52*	-8
CC(C)c1nnc(NC(=O)CCC(=O)NCc2cccs2)s1	0.22	-8	-0.38	1	20	-6
O=C(Nc1ccc(N2CCN(C(=O)c3ccco3)CC2)c(Cl)c1)c1cc2ccccc2o1	-3.1*	-1	·	-2	51	5
O=C1C=C(c2ccccc2)C(O)(c2ccccc2)C1 (stereo unspecified)	-0.19	9	0.69	-3	-11	2
O=C(NCc1ccco1)C(c1ccccc1)N(CC1CCCO1)C(=O)Cn1nnc2ccccc21 (stereo unspecified)	1.1	13	·	-3	·	·
CC(C)(C)c1ccc(OC(=O)c2ccc3nsnc3c2)cc1	0.14	13	-3.5*	1	11	0
CCOc1ccc(NC(=O)CC2C(=O)N(C)C(=S)N2Cc2ccco2)cc1 (stereo unspecified)	0.77	·	·	-4	4	0
COc1ccc(-n2cnnc2SCC(=O)c2cc(C)n(Cc3cccs3)c2C)cc1	1.4	7	-5.4*	0	5	-1
COc1ccc(NC(=S)NCCSc2ccc(C)cc2)c(OC)c1	0.17	·	-6.5*	·	·	·
O=S(=O)(c1ccc(Br)cc1)N1CCN(c2cc(-c3ccccc3)nc3ncnn23)CC1	-0.9	31	-0.17	-5	-5	19
Cc1ccc(N2N=C(c3ccc(Br)cc3)CCC2=O)cc1	·	·	·	0	13	-1
CC(C)C(C(=O)Nc1ccc(S(=O)(=O)N2CCOCC2)cc1)N1C(=O)c2ccccc2C1=O (stereo unspecified)	-0.11	28	0.13	-1	3	-4
CCCCCCNC(=O)C(C#N)c1nc2ccccc2nc1N1CCCC1 (stereo unspecified)	-0.14	7	-7.1*	0	-13	11
Cn1c(=O)c2c(nc(CN3CCN(c4ccccc4)CC3)n2Cc2c(F)cccc2Cl)n(C)c1=O	0.06	60*	-3.7	-5	3	0
CS(=O)(=O)N1CCN(c2ccccc2NC(=O)c2ccc(Cl)cc2)CC1	-0.18	4	-0.77	0	·	·
O=C1CC(N(CCc2ccccc2)C(=S)Nc2ccccc2)C(=O)N1c1ccccc1 (stereo unspecified)	·	·	·	-5	·	·
SMILES	PTK2B oligo ant	MRP reversal	Cav32 inh	MRP-1 activ	Mac1 fbg inh	CD11b adhes enh
COc1cc(Br)c(C(C)NC(=O)c2cccc(Br)c2)cc1OC (stereo unspecified)	-3.2*	·	-1.6	-3	5	-6
CCC(=O)N1COC[C@@H]1Cc1ccccc1	·	·	·	0	·	·
CCOCCCNCc1ccc(OC)c(OC)c1	0.27	1	1.6	-2	-2	0
CSc1ccccc1NC(=O)COc1ccc(Cl)cc1Cl	·	·	·	-3	-10	5
CC(C)(c1ccccc1)c1ccc(OCCn2cnc3ccccc3c2=O)cc1	0.23	17	-6.5*	-3	46	-1
Cc1ccc(C(c2nnnn2C(C)(C)C)N(Cc2ccco2)Cc2cccs2)cc1 (stereo unspecified)	-0.88	0	-5.1*	-3	0	0
CCOC(=O)c1[nH]c2ccc(Br)cc2c1NC(=O)CNC	-1.6	-8	0.58	-2	-2	104*
CCn1c(C(=O)NCCCN2CCc3ccccc3C2)cc2sccc21	-0.18	0	-2.8	-4	-1	-1
Cc1ccc(O)c(C(CC(=O)N2CCCC2)c2ccccc2)c1 (stereo unspecified)	·	-6	·	-3	·	·
CCOc1ccccc1N1CCN(C(=O)/C=C/c2cccc([N+](=O)[O-])c2)CC1	·	·	·	0	·	·
OC1(c2cccc(C(F)(F)F)c2)CCN(Cc2nnnn2CCc2ccccc2)CC1	-2	16	-5.6*	-4	·	·
O=C(c1ccc2nc(N3CCCCC3)sc2c1)N1CCN(Cc2ccc3c(c2)OCO3)CC1	·	·	-4*	-3	8	1
O=C(/C=C/c1ccccc1)NCCC1=CCCCC1	·	·	·	-1	13	1
CCOC(=O)c1cc(-c2ccccc2)sc1NC(=O)C(C)Sc1nnc(N)s1 (stereo unspecified)	·	·	·	11*	·	·
CC(C)(C)n1nnnc1C(c1ccc(C(F)(F)F)cc1)N(Cc1ccccc1)Cc1ccco1 (stereo unspecified)	-0.19	26	·	-3	·	·
O=C1CC(N(CCc2ccccc2)C(=S)Nc2cc(Cl)ccc2Cl)C(=O)N1c1c(Cl)cccc1Cl (stereo unspecified)	-0.39	·	-2.6*	-1	2	21
COc1ccc2c(c1)CCc1c(C(=O)NCc3ccc(F)cc3)noc1-2	·	-9	0.077	0	-2	-1
N/C(COc1ccc(Cl)cc1)=N\NS(=O)(=O)c1ccccc1	-0.18	·	0.051	0	-8	3
Cc1cc(NS(=O)(=O)c2ccc(NC(=O)c3cc4ccccc4o3)cc2)no1	·	·	0.046	1	-21	-2
CCN(CC)C(=O)c1ccc(COc2ccccc2Br)o1	0.44	-16	-0.64	-3	12	0
N#Cc1ccccc1CN1C(=O)S/C(=C/c2cccn2-c2ccc(C(=O)O)cc2)C1=O	-3.2*	·	2.8	-2	12	-2
CCc1cc2cc(C(=O)N3CCN(Cc4ccccc4)CC3)sc2s1	-0.15	6	-4.8*	0	38	1
